Test results published in PubChem BioAssay (NCI).
This is part of a sample that, as a whole, favours compounds with a hit. Of some 83,000 tested, about 20% had one in any assay.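 Step 1: grow cells in 96-well plates. Step 2: add test compound at a single concentration. Step 3: incubate 48 h. Step 4: record percent growth.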 Active and inactive are the calls of the source. The calls were made as follows: active = growth percent below 10; inactive = the rest.

Tests used:
Test in all cases: NCI-60 one-dose screen, 48 h (100 = growth as untreated, 0 = no growth, -100 = all killed)
Settings in all cases: 10 µM
[1] = test system: HT29 colon
[2] = test system: SNB-75 CNS
[3] = test system: SNB-19 CNS
[4] = test system: U251 CNS
[5] = test system: PC-3 prostate
[6] = test system: SK-MEL-5 melanoma
[7] = test system: UACC-62 melanoma
[8] = test system: LOX IMVI melanoma
[9] = test system: SK-MEL-28 melanoma
[10] = test system: SK-MEL-2 melanoma
[11] = test system: SN12C renal
[12] = test system: UO-31 renal
[13] = test system: ACHN renal
[14] = test system: CAKI-1 renal
[15] = test system: A498 renal
[16] = test system: CCRF-CEM leukemia
[17] = test system: MOLT-4 leukemia
[18] = test system: SR leukemia
[19] = test system: TK-10 renal
[20] = test system: EKVX NSCLC

Measured: growth

Nc1nc(-c2ccccc2Cl)cc(-c2ccc(Cl)cc2Cl)n1
inactive: [1] 36.6% | [2] 30.5% | [3] 78.1% | [4] 65% | [5] 74.2% | [6] 75.2% | [7] 63.1% | [8] 55.4% | [9] 88% | [10] 96.3% | [11] 79.6% | [12] 62.5% | [13] 86% | [14] 68% | [15] 53.7% | [16] 57.5% | [17] 52.6% | [18] 25.4%

CSc1nc(=O)n(Cc2ccc(Cl)cc2)c(=O)[nH]1
inactive: [1] 109% | [2] 74.6% | [3] 108% | [4] 94.6% | [5] 101% | [6] 110% | [7] 112% | [8] 96.8% | [9] 107% | [10] 116% | [11] 107% | [12] 112% | [13] 103% | [14] 112% | [15] 103% | [16] 100% | [17] 105% | [18] 95.5%

Clc1ccc(Nc2ccnc(NCCCNc3ccnc4cc(Cl)ccc34)n2)cc1
active: [1] -69.3% | [2] -89.2% | [3] 4.15% | [4] -93.2% | [5] -27.5% | [6] -100% | [7] -90.5% | [8] -77.5% | [9] -92.1% | [10] -91% | [11] -51.6% | [12] -46.2% | [19] -82.9% | [13] -93.9% | [14] -71.5% | [16] -19.9% | [17] -31.5% | [18] -55.5%

COc1cc2cc3c(nc2cc1OC)CCN3Cc1ccc(NC(=O)Nc2ccc(F)cc2F)cc1
inactive: [1] 103% | [2] 86.4% | [3] 76.8% | [4] 91.8% | [5] 68.8% | [6] 86.1% | [7] 69% | [8] 88.6% | [9] 95.7% | [10] 88.2% | [11] 79.9% | [12] 68.9% | [19] 94.6% | [13] 85.2% | [14] 62.3% | [15] 49.4% | [17] 58.9% | [18] 62.1%

O=c1oc2cc(OS(=O)(=O)c3ccccc3)ccc2c2c1CCCCC2
inactive: [1] 10% | [2] 69.5% | [3] 77% | [4] 34.4% | [5] 29.5% | [6] 26% | [7] 57.2% | [8] 63.8% | [9] 73.2% | [11] 61.4% | [12] 59.4% | [19] 67.9% | [13] 82.2% | [14] 73.9% | [15] 48.9% | [16] 37.2% | [17] 31.4%
active: [18] 7%

COc1ccc(-c2nn(-c3cccc(NC(=O)c4ccc(N5CCOCC5)c(C(F)(F)F)c4)c3)cc2-c2ccncc2)cc1Cl
inactive: [1] 11.2% | [2] 47% | [3] 81.4% | [4] 23.6% | [5] 42.7% | [6] 68.2% | [7] 74.3% | [8] 74.2% | [9] 72.3% | [11] 85.2% | [12] 40.9% | [19] 82.8% | [13] 60.3% | [14] 47.9% | [15] 60% | [16] 38.3% | [17] 42.1% | [18] 27.2%

COc1cc2c(cc1OC)N(CCO)C1=C(C(=O)OC1)C2c1ccc(Cl)c(Cl)c1 (stereo unspecified)
inactive: [1] 94% | [2] 106% | [3] 98.3% | [4] 96.8% | [5] 99.2% | [6] 99.5% | [7] 101% | [8] 95.9% | [9] 120% | [20] 87% | [11] 108% | [12] 82.3% | [19] 98.7% | [13] 107% | [14] 107% | [15] 89.3% | [16] 92.6% | [17] 73.7% | [18] 86%

O=S(=O)(NCCCNc1nccc(-c2c(-c3ccc(F)cc3)nc3sccn23)n1)c1ccc2ccccc2c1
inactive: [2] 50.1% | [3] 82.4% | [4] 27.4% | [5] 35.5% | [6] 43.4% | [7] 45% | [8] 37.3% | [9] 72.6% | [11] 49.2% | [12] 13.1% | [19] 35.4% | [13] 39% | [14] 33.2% | [15] 62.4% | [16] 28.3% | [17] 35% | [18] 28.5%
active: [1] -7.72%

COc1ccc(-c2nn(-c3cccc(NC(=O)Nc4ccccc4)c3)cc2-c2ccncc2)cc1Cl
inactive: [2] 27.5% | [3] 83.5% | [6] 42.1% | [7] 46.4% | [8] 29% | [9] 11.3% | [11] 31.4% | [19] 28.1% | [13] 34.8% | [15] 32.2% | [16] 11.9%
active: [1] -69.6% | [4] -35.8% | [5] 8.81% | [12] -39.9% | [14] -7.47% | [17] -2.67% | [18] -6.06%

CCOC(=O)c1ccoc1
inactive: [1] 95.1% | [2] 94.4% | [3] 97.7% | [4] 101% | [5] 99.7% | [6] 99.6% | [7] 101% | [8] 99.6% | [9] 106% | [11] 103% | [12] 95.4% | [19] 109% | [13] 96.5% | [14] 98.1% | [15] 73.7% | [16] 100% | [17] 90.1% | [18] 86.4%

COc1ccc([N+](=O)[O-])c(C(=O)O)c1
inactive: [1] 102% | [2] 100% | [3] 103% | [4] 101% | [5] 99.8% | [6] 98.5% | [7] 106% | [8] 98.5% | [9] 106% | [11] 99.9% | [12] 88% | [19] 104% | [13] 105% | [14] 95.7% | [15] 85.6% | [16] 112% | [17] 74.4% | [18] 93.8%

O=C(CNC(=O)OCc1ccccc1)NCC(=O)Oc1ccc([N+](=O)[O-])cc1
inactive: [1] 98.7% | [2] 109% | [3] 111% | [4] 11.8% | [5] 89.8% | [6] 98.1% | [7] 107% | [8] 87.6% | [9] 104% | [20] 101% | [11] 112% | [12] 86.4% | [19] 90.3% | [13] 105% | [14] 101% | [15] 85% | [16] 109% | [17] 99.7% | [18] 101%

O=C1OCC2=C1C(c1cccc(Cl)c1)c1cc3c(cc1N2CCO)OCCO3 (stereo unspecified)
inactive: [2] 29.2% | [3] 37.4% | [5] 21.3% | [7] 27.9% | [8] 22.2% | [9] 57.7% | [20] 49.4% | [11] 30% | [12] 22.1% | [19] 68.4% | [13] 30.5% | [14] 19.9% | [17] 21.1% | [18] 32.4%
active: [1] 2.11% | [4] 0.324% | [6] -8.57% | [15] -18.1% | [16] 6.58%

COc1ccc(/C=C/C(C)=N/OCC(=O)O)cc1
inactive: [1] 105% | [2] 100% | [3] 103% | [4] 95.2% | [5] 94.4% | [6] 101% | [7] 113% | [8] 96.9% | [9] 114% | [11] 105% | [12] 95.9% | [19] 87.5% | [13] 106% | [14] 106% | [15] 72.8% | [16] 95.7% | [17] 86.8% | [18] 93.4%

COc1cccc(C(=O)Nc2ccc(CN3CCc4nc5cc(OC)c(OC)cc5cc43)cc2)c1
inactive: [1] 16.2% | [2] 49.2% | [3] 69.7% | [4] 33.9% | [5] 21.7% | [6] 50.1% | [7] 67.3% | [8] 31.3% | [9] 73.2% | [11] 54.1% | [12] 27.5% | [19] 42.4% | [13] 36.9% | [14] 21.7% | [15] 20.5% | [16] 28.7% | [17] 25.7% | [18] 24.1%

O=C(/C=C/c1cc2ccccc2[nH]c1=O)c1ccc2c(c1)OCO2
inactive: [1] 85.3% | [2] 86.7% | [3] 88.4% | [4] 86.4% | [5] 77.5% | [6] 96% | [7] 90.5% | [8] 76.4% | [9] 98.6% | [20] 95.9% | [11] 93.5% | [12] 63.7% | [19] 97.3% | [13] 103% | [14] 118% | [15] 97.6% | [17] 66% | [18] 52.5%
